eIF4E-4G inh: inhibitors of eIF4E and eIF4G interaction in translation initiation | P63073+Q04637 | TR-FRET eIF4E-eIF4GI(517-606) binding, 2 h | inhibition, % at 21.7 µM | actives 0.37% (n = 220,000) | AID 782;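 active means inhibition above about 30%, limit read from the data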;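 further: 0% = full FRET control wells and 100% = background wells lacking eIF4GI fragment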
eIF4H inh: inhibitors of RNA binding by human eIF4H; inhibition, % at 35 µM; eIF4H fluorescence polarization binding assay; actives 0.94% (n = 290,000); AID 2012;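 further: calls also rest on retests at 20 µM and on dose response follow-up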
PERK inhibitor: human PERK inhibition, primary cell-based screen | Q9NZJ5 | CHO PERK-DD fusion, SEAP luminescence translation reporter | actives 0.17% (n = 220,000) | inhibition, % at 5.6 µM;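 active means inhibition above the mean inhibition of all tested compounds plus 3 SD, set separately per screening campaign, cut at about 2.9% in these data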;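 further: PERK kinase domain activated by AP20187 dimerizer at 100 nM; 0% = DMSO with dimerizer and 100% = rapamycin at 8.4 µM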
PABP1 MLLE inh: inhibitors of microRNA-mediated deadenylation, human PABP1 MLLE binding | GST-MLLE / FITC-PAM2 fluorescence polarization | actives 0.36% (n = 360,000) | inhibition, % at 20 µM; in the data active means inhibition above about 35%, passing the limit was not always enough;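 further: plate controls were DMSO wells with GST-MLLE for no effect and wells lacking GST-MLLE protein for full effect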
Target sequence (P11940 whole entry, looked up): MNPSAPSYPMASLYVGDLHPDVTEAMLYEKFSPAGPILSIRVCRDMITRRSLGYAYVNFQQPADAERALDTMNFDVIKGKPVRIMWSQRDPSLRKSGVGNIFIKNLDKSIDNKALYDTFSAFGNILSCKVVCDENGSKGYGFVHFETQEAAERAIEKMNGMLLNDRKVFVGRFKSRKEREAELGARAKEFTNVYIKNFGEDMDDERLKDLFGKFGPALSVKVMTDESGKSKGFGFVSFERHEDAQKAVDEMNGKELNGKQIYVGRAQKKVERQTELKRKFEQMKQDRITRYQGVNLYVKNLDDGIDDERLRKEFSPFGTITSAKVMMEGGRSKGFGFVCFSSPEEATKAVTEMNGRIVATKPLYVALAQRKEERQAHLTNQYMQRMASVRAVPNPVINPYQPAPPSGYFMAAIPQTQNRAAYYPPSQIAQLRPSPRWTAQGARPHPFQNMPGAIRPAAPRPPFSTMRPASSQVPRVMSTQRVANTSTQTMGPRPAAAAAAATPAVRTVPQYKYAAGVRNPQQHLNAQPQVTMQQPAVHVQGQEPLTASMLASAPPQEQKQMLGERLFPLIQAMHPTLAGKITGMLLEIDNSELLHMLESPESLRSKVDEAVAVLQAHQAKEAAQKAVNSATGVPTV
PABP FP inh: blocks human PABP binding to poly(A) RNA. P11940. fluorescence polarization. calls only at 35 µM. actives 1% (n = 290,000). AID 2014;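 further: calls also rest on retests at 20 µM and on dose response follow-up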
An asterisk follows results filed as active. Rows were chosen to be rich in hits. Some 1.6% of all compounds tested hit in one or more screens of this group. Unless noted, how the calls were made is not given here.

Results for FC(F)(F)c1ccc(C2Nc3cccc4cccc(c34)N2)cc1 ?
eIF4E-4G inh: 1.0; eIF4H inh: 67.0; PERK inhibitor: -0.4; PABP1 MLLE inh: -4.1; PABP FP inh: inactive

What do the screens show for `COC(=O)c1ccc(CNC(=O)c2ccc3c(c2)S(=O)(=O)N=C2CCCCCN23)cc1`?
PABP1 MLLE inh: -45.4

How did O=C(NCCOc1cccc2cccnc12)c1cccs1 do in these assays?
eIF4E-4G inh: -1.7; eIF4H inh: active; PERK inhibitor: -0.3; PABP1 MLLE inh: 16.9; PABP FP inh: active

Results for CC(C)N1C(=O)CCC1C(=O)NCc1ccc(F)cc1Cl (centres undefined) ?
eIF4H inh: 5.3; PABP1 MLLE inh: -1.8; PABP FP inh: inactive

Results for O=C(CN1CCN(c2ccccn2)CC1)Nc1ccc(Oc2ccccc2)cc1 ?
eIF4E-4G inh: -0.4; eIF4H inh: active; PERK inhibitor: -0.8; PABP1 MLLE inh: 4.0; PABP FP inh: inactive

How did Cc1ccc(C(=O)/C=C/C(=O)c2ccc(C)cc2)cc1 do in these assays?
eIF4E-4G inh: 5.3; PERK inhibitor: 1.3; PABP1 MLLE inh: 0.8; PABP FP inh: active

How did Cc1ccc(C=C2C(Cl)=C(Cl)C(Cl)=C2Cl)cc1 do in these assays?
eIF4E-4G inh: 9.1; eIF4H inh: 101.5*; PERK inhibitor: 1.5; PABP FP inh: active

Results for COC(=O)c1ccc(CC(=O)c2ccc(O)cc2O)o1 ?
eIF4E-4G inh: 5.6; eIF4H inh: 6.0; PERK inhibitor: 0.1; PABP1 MLLE inh: -20.8; PABP FP inh: inactive

How did Cc1cccc(-n2ccc(=O)c(C(=O)Nc3ccc(S(=O)(=O)Nc4nccs4)cc3)n2)c1 do in these assays?
eIF4H inh: 40.6; PABP1 MLLE inh: 2.7; PABP FP inh: inactive

How did O=C1CC(=O)c2c1cccc2[N+](=O)[O-] do in these assays?
eIF4E-4G inh: 28.9; eIF4H inh: 65.1*; PERK inhibitor: -0.2; PABP FP inh: active

Results for CC(C)Cc1nnc(NC(=O)Cc2cccs2)s1 ?
eIF4E-4G inh: 29.9; eIF4H inh: 73.7*; PERK inhibitor: 0.2; PABP1 MLLE inh: -58.3; PABP FP inh: active

Results for O=C1Nc2ccccc2S/C1=C/c1cccs1 ?
eIF4E-4G inh: 73.8*; eIF4H inh: 7.9; PERK inhibitor: -1.1; PABP1 MLLE inh: 1.3; PABP FP inh: inactive

How did COc1ccc2c3c1OC1CC(O)C=CC31CCN(C)C2 (centres undefined) do in these assays?
eIF4E-4G inh: -1.0; eIF4H inh: 6.3; PERK inhibitor: 3.1*; PABP1 MLLE inh: -7.2; PABP FP inh: inactive

What do the screens show for `Cc1cc(O)c(C=Nc2ccc(Cl)cn2)c(=O)o1`?
eIF4E-4G inh: 3.0; eIF4H inh: 59.1*; PERK inhibitor: -0.2; PABP1 MLLE inh: -1.7; PABP FP inh: active

How did Cc1nc(-c2ccc([N+](=O)[O-])cc2)sc1C(=O)O do in these assays?
eIF4E-4G inh: 17.6; eIF4H inh: 0.8; PERK inhibitor: 1.5; PABP1 MLLE inh: 10.7; PABP FP inh: inactive

How did Cc1ccc(NC2=C(NC(=O)c3ccccc3)C(=O)c3ccccc3C2=O)cc1Cl do in these assays?
eIF4E-4G inh: 9.4; eIF4H inh: -5.8; PERK inhibitor: -1.2; PABP1 MLLE inh: 46.2*; PABP FP inh: inactive

How did CC1(c2ccccc2Br)NC(=O)N(CC(=O)NC2CCCCC2)C1=O (centres undefined) do in these assays?
PABP1 MLLE inh: 7.0

Results for O=C1C2C3C=CC(CC3)C2C(=O)N1c1ccc(F)cc1 (centres undefined) ?
eIF4H inh: 4.1; PABP1 MLLE inh: -13.8; PABP FP inh: inactive

What do the screens show for `CCOC(=O)/C=C(\C)Sc1cc(=O)oc2ccccc12`?
eIF4E-4G inh: -2.1; eIF4H inh: -9.6; PERK inhibitor: -1.1; PABP1 MLLE inh: 5.2; PABP FP inh: inactive

How did S=c1[nH]c2cc(-c3ccccc3)ccc2o1 do in these assays?
eIF4E-4G inh: -3.7; eIF4H inh: 7.1; PERK inhibitor: 0.4; PABP1 MLLE inh: -90.0; PABP FP inh: inactive

What do the screens show for `COc1ccccc1CN(Cc1cc2cc3c(cc2[nH]c1=O)OCCO3)Cc1nnnn1Cc1ccco1`?
eIF4E-4G inh: -4.9; eIF4H inh: 58.2*; PERK inhibitor: 1.2; PABP1 MLLE inh: 6.8; PABP FP inh: active

How did CC(=O)Oc1ccccc1/C=C/c1ccc2ccccc2[n+]1C do in these assays?
eIF4H inh: 18.5; PABP1 MLLE inh: -113.8; PABP FP inh: active

How did O=C(CN1C(=O)S/C(=C/c2cccn2-c2ccc(O)cc2)C1=O)N1CCCC1 do in these assays?
eIF4H inh: -2.3; PABP1 MLLE inh: 0.5; PABP FP inh: inactive

Results for O=C(NCCc1ccncc1)c1ccccc1F ?
eIF4E-4G inh: 60.6*; eIF4H inh: 1.6; PERK inhibitor: 1.1; PABP1 MLLE inh: -1.8; PABP FP inh: inactive

How did O=C(/C=C/c1ccco1)NC1=NCCS1 do in these assays?
eIF4E-4G inh: 8.5; eIF4H inh: inconclusive; PERK inhibitor: 0.1; PABP1 MLLE inh: 34.9; PABP FP inh: active

How did CC(C)c1ccc(-c2nnc(SCC(=O)NC3CC3)n2C)cc1 do in these assays?
eIF4H inh: -9.7; PABP1 MLLE inh: -69.0; PABP FP inh: inactive

How did Cc1ccc(-n2c(N)c(C(N)=O)sc2=S)c(C)c1 do in these assays?
eIF4E-4G inh: -3.6; eIF4H inh: 59.5*; PERK inhibitor: 1.4; PABP1 MLLE inh: 34.8; PABP FP inh: inactive

How did COc1ccc(NC(=O)CSc2nnnn2Cc2ccccc2)cc1 do in these assays?
eIF4E-4G inh: 1.1; eIF4H inh: -2.7; PERK inhibitor: -0.5; PABP1 MLLE inh: -2.3; PABP FP inh: inactive

Results for CCn1c(C)cc(=S)c2ccccc21 ?
eIF4E-4G inh: 13.9; eIF4H inh: -0.3; PERK inhibitor: -0.2; PABP1 MLLE inh: 39.9*; PABP FP inh: inactive

What do the screens show for `Cc1oc(-c2ccc3ccccc3c2)nc1CN(C)C(C)c1ccncn1` (centres undefined)?
eIF4E-4G inh: -0.8; eIF4H inh: -0.1; PERK inhibitor: 0.1; PABP1 MLLE inh: 4.7; PABP FP inh: inactive

How did O=C(OCc1ccccc1Cl)C1CC(=O)N(Cc2ccco2)C1 (centres undefined) do in these assays?
PABP1 MLLE inh: -6.8

How did O=C(NNC(=O)c1cc2cc(Br)ccc2oc1=O)c1ccc(O)cc1O do in these assays?
eIF4E-4G inh: -5.6; eIF4H inh: 85.4*; PERK inhibitor: 1.0; PABP1 MLLE inh: -0.4; PABP FP inh: active

Results for CC(Oc1ccc(Cl)cc1Cl)C(=O)Nc1ccc(O)cc1 (centres undefined) ?
eIF4E-4G inh: -1.4; eIF4H inh: 2.6*; PERK inhibitor: 0.2; PABP1 MLLE inh: 10.4; PABP FP inh: inactive

Results for CSCCC(NC(=O)C1CCC(C)CC1)C(=O)NCCN1CCC(C)CC1 (centres undefined) ?
eIF4E-4G inh: 0.1; eIF4H inh: 2.7; PERK inhibitor: 0.3; PABP1 MLLE inh: -2.3; PABP FP inh: inactive

What do the screens show for `C/C(=N/NC(=O)c1cc2ccccc2cc1O)C1C(=O)c2ccccc2C1=O`?
eIF4E-4G inh: 3.0; eIF4H inh: 45.0; PERK inhibitor: 0.3; PABP1 MLLE inh: -36.0; PABP FP inh: active

What do the screens show for `COc1ccc(NC(=O)Cc2cccs2)c(OC)c1`?
eIF4E-4G inh: -3.9; eIF4H inh: 2.2; PERK inhibitor: -0.5; PABP1 MLLE inh: -9.7; PABP FP inh: inactive
